# Assay outcomes as filed in PubChem.
# ALR inh: human ALR oxidase inhibition via reduced H2O2; purified ALR, DTT oxidation, H2O2 HRP-luminol luminescence; inhibition, % (no concentration beside the values); actives 3.8% (n = 290,000);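 active = mean replicate inhibition above about 79%, with every replicate also reaching it, limit read from the data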
# rCAG RNA binder: r(CAG) repeat RNA binding | TO-PRO-1 dye displacement fluorescence | inhibition, % at 3 µM | actives 1.3% (n = 370,000);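 active = inhibition above the plate cutoff, the mean of all test compounds on that plate plus 3 SD, cut at about 35% in these data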;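 note: 0% = DMSO alone and 100% = 100 µM mitoxantrone as full dye displacement; higher means more dye released from RNA so lower well fluorescence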
# PHOSPHO1 inh: PHOSPHO1 (human) inhibition | recombinant PHOSPHO1, absorbance phosphatase assay | Q8TCT1 | inhibition, % at 13.3 µM | actives 1.1% (n = 290,000) | AID 1565; in the data active = inhibition above about 60%
# A3A deaminase: blocks human APOBEC3A ssDNA deamination; recombinant A3A, FAM/TAMRA ssDNA deamination fluorescence; inhibition, % at 20 µM; actives 0.41% (n = 330,000); AID 493011;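 active = at least 40% inhibition at 20 µM here, with at most 30% in a related deaminase screen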;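 note: plate controls were A3A with DMSO for no effect and wells lacking A3A enzyme for full effect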
# aDG glyco act: increases alpha dystroglycan glycosylation; actives 0.22% (n = 360,000); AID 624168; Pro5-aDG cells, alpha-DG glycosylation AlphaScreen (IIH6); 0% Pro5, 100% B10-LARGE cell signal; activation, % at 10 µM;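 active = activation of at least 8% versus controls, or a plate z-score of at least 8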;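 note: Pro5 are CHO cells carrying HIG-tagged alpha-DG that lacks glycosylation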
# A3G deaminase: APOBEC3G (human) deaminase inhibition; actives 0.28% (n = 330,000); inhibition, % at 20 µM; recombinant A3G, ssDNA deamination FAM/TAMRA fluorescence; AID 493012;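 active = inhibition of at least 40% at 20 µM, with no more than 30% in the related APOBEC3A deaminase screen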;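 note: plate controls were DMSO wells with A3G for no effect and wells lacking A3G enzyme for full effect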
# Target sequence (Q9HC16 whole entry, looked up): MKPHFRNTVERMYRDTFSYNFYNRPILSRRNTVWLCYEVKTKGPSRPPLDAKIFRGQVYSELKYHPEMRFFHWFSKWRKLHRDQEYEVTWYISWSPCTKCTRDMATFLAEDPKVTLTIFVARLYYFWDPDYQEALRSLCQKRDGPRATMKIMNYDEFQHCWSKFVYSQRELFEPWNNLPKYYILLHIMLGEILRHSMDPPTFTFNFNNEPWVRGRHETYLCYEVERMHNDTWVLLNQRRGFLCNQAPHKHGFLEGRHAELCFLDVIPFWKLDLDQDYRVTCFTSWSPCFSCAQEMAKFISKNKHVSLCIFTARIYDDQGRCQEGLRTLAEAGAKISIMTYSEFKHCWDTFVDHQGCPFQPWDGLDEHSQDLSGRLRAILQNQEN
# APOBEC3A confirm: confirmation of human APOBEC3A DNA deaminase inhibitors. actives 63% (n = 1,400). recombinant A3A, ssDNA deaminase UDG fluorescence assay. shares compounds with A3A deaminase. inhibition, % at 20 µM;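 active = inhibition reaching a set limit, 80% of the first screen's cutoff, at 20 µM in any replicate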;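 note: plate controls were DMSO wells with A3A for no effect and wells lacking A3A enzyme for full effect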
# UDG ctr A3A: counter-screen for APOBEC3A inhibitors: UDG; shares compounds with A3A deaminase; UDG counterscreen, FAM/TAMRA uracil oligo fluorescence; inhibition, % at 20 µM; 1,000 tested, under 10 active; call rule not given here
# * hit, by the source's call; . = not tested or not shown. Rows were chosen to be rich in hits. Some 5.4% of all compounds tested hit in one or more screens of this group.
SMILES,ALR inh,rCAG RNA binder,PHOSPHO1 inh,A3A deaminase,aDG glyco act,A3G deaminase,APOBEC3A confirm,UDG ctr A3A
CN1C(=O)c2cc(NC(=O)C3CCCCC3)ccc2OC[C@H]2O[C@@H](CC(=O)NC3CCCC3)CC[C@H]21,.,5,.,.,.,.,.,.
N#Cc1ccccc1CN1C(=O)S/C(=C/c2cccn2-c2ccc(C(=O)O)cc2)C1=O,98*,7,-1,44*,0,14,25*,-3
CCCCN1CCN(C(=O)C2CCN(S(=O)(=O)c3ccc4[nH]c(=O)oc4c3)CC2)CC1,.,7,.,.,.,.,.,.
Cc1ccccc1C(=O)N[C@@H](Cc1cccnc1)C(=O)N1CCC[C@H]1C(=O)NC1CCCC1,.,1,.,.,.,.,.,.
O=C(Nc1ccc(Br)cc1)c1cccc(-n2cnnn2)c1,0,3,4,51*,0,-2,-5,2
CCN1CCN(c2ccc(S(=O)(=O)N3CCCCC3)cc2NC(=O)COc2cc(C)ccc2Cl)CC1,.,.,.,57*,0,15,73*,3
C[C@@H]1ON(C)[C@H]2C[C@H]3c4[nH]c5c(-c6ccccc6F)cccc5c4CCN3C(=O)[C@@H]12,.,3,.,.,.,.,.,.
CC(=O)c1ccc(N2CCN(C(=S)Nc3ccccc3)CC2)cc1,2,2,-10,-2,1,-3,.,.
CC(Nc1ccc(F)cc1F)C(=O)NC(=O)NC1CCCCC1 (configuration not stated),-14,-8,-14,3,0,0,.,.
CC(C)Oc1cccc(C(=O)C2CCCN(Cc3cnc(N4CCCC4)s3)C2)c1 (configuration not stated),-1,-4,37,1,0,-2,.,.
C[N+]12CCCCC1C(COC(=O)c1ccc3c(c1)OCO3)CCC2 (configuration not stated),1,-2,-6,58*,0,28,48*,.
Cc1cc(C)cc(OCC(=O)N2N=C(C(F)(F)F)CC2(O)C(C)(C)C)c1 (configuration not stated),-7,-7,6,56*,0,19,48*,-1
Cc1ccc(N=Nc2[nH]c3ccccc3c2O)cc1,-2,7,-2,63*,0,22,59*,-1
O=S(=O)(Nc1ccon1)c1ccc(Br)s1,-5,1,18,76*,0,-5,-2,-3
COc1ccc(CCN2C(=O)CC(Sc3ncccc3C(=O)O)C2=O)cc1OC (configuration not stated),-13,6,-27,98*,0,-4,-5,2
COc1ccc(NC(C)=[N+](C)CCNS(=O)(=O)c2ccc(Cl)cc2)cc1,7,0,-23,46*,0,14,29,.
O=C1C=C(O)CC(c2ccco2)C1 (configuration not stated),-6,13,10,46*,-1,13,53*,-4
O=C1[C@H]2C[C@@]3(n4ccc5ccccc54)c4ccccc4N(S(=O)(=O)c4ccccc4)[C@H]3N2C(=O)CN1Cc1ccccc1,.,10,.,.,.,.,.,.
COc1ccc(CNC(=O)c2c(C)oc3c2C(=O)c2ccccc2C3=O)cc1,-52,6,-1,-7,1,-9,.,.
CC(=O)Oc1ccc(NC(=O)Cc2ccccc2)cc1,20,0,7,-2,0,-6,.,.
CN(C)c1ccc(O)c2c1CC1CC3[C@@H](N(C)C)C(=O)C(C(N)=O)C(=O)[C@]3(O)C(=O)C1C2=O (some centres not stated),.,7,.,54*,0,12,30*,-2
N#Cc1ccc(Cn2ccc3ccc(-c4ccc5ccn(C(=O)C6CCC6)c5c4)cc32)cc1,.,17,.,.,.,.,.,.
O=C1NN(c2ccccc2)C(=O)/C1=C\c1ccccc1OCC(=O)N1CCOCC1,99*,20,27,7,0,7,.,.
CC(Oc1ccc(F)cc1)C(=O)Nc1cc(S(=O)(=O)N2CCCCC2)ccc1N1CCOCC1 (configuration not stated),-2,0,.,42*,0,4,3,.
O=C(c1ccc(S(=O)(=O)N2CCCCC2)cc1)N1CCN=C1SCc1cccnc1,.,3,5,50*,0,-1,7,5
Cc1ccc(C(=O)NCC(c2ccco2)N2CCc3ccccc32)cc1C (configuration not stated),6,2,.,4,0,7,.,.
